The text below walks through data of PubChem BioAssay (NCI).

The structures appear in SMILES notation. This is part of a sample that, as a whole, favours compounds with a hit. Of some 79,000 tested, about 15% had one in any assay. A number with no mark means an inactive call. Active and inactive are the calls of the source. Cut-off read from the data, not from the text of the source: active = growth inhibition above about 70%; inactive = the rest.

Assay [1] is described as follows: NCI Yeast Anticancer Drug Screen. Data for the rad50 strain (AID 155).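 Note: 0% = growth of vehicle-only cultures of the same strain.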 The note with it: S. cerevisiae rad50 strain growth inhibition, stronger effect = higher value. The method, boiled down: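 Cells are treated with compound, grown, and their growth is then scored against vehicle-only cultures of the same repair-deficient yeast strain.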
Assay [2] can be described thus: NCI Yeast Anticancer Drug Screen. Data for the mec2-1 strain (AID 157). The note with it: S. cerevisiae mec2-1 strain, stronger effect = higher value. A digest of the protocol: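 Vehicle-treated cultures served as reference for growth inhibition of compound-exposed mec2-1 yeast.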
Assay [3] in a line: NCI Yeast Anticancer Drug Screen. Data for the sgs1 mgt1 strain (AID 161).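 Note: 0% = growth of cultures given vehicle only.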 The note with it: S. cerevisiae sgs1 mgt1 strain, stronger effect = higher value. The method, boiled down:
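Inhibition of yeast growth, normalised to vehicle-treated controls, is reported for a strain bearing genetic alterations in DNA damage repair.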

Assay [4] can be described thus: NCI Yeast Anticancer Drug Screen. Data for the cln2 rad14 strain (AID 165).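 Note: 0% = growth equal to vehicle treated cultures.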 The note with it: S. cerevisiae cln2 rad14 strain, stronger effect = higher value. A digest of the protocol: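 Each compound was tested on cln2 rad14 yeast. Inhibition of growth was calculated against vehicle-exposed controls.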
Assay [5] in a line: NCI Yeast Anticancer Drug Screen. Data for the bub3 strain (AID 167). The following applies: S. cerevisiae bub3 mutant strain, stronger effect = higher value. The method, boiled down: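 Part of a panel of yeast mutants defective in DNA damage repair or cell cycle regulation. Each strain is grown with compound, and inhibition is calculated relative to solvent-treated cultures.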
Assay [6] in a line: NCI Yeast Anticancer Drug Screen. Data for the mlh1 rad18 strain (AID 175). The following applies: S. cerevisiae mlh1 rad18 strain growth inhibition, stronger effect = higher value. A digest of the protocol: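 Vehicle-treated cultures served as the reference for growth inhibition in a yeast strain carrying DNA damage repair alterations exposed to each compound.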
The mark [7] stands for this setting: at 5.0 µM (retest, dose inferred, filed as 0.5).
Where [8] appears, read: at 50.0 µM (retest, dose inferred, filed as 5.0).

On to `O=C(O)CSCc1cc2c3ccccc3sc2c2ccccc12`, for which the growth inhibition is 49% in assay [1] (setting [7]); 99% (active) in assay [1] (setting [8]); 97.9% (active) in assay [1] (at 50.0 µM); 29% in assay [2] (setting [7]); 99% (active) in assay [2] (setting [8]); 97.2% (active) in assay [2] (at 50.0 µM). Moreover, the growth inhibition is 30% in assay [3] (setting [7]); 98% (active) in assay [3] (setting [8]); 93.2% (active) in assay [3] (at 50.0 µM); 52% in assay [4] (setting [7]); 99% (active) in assay [4] (setting [8]); 97.7% (active) in assay [4] (at 50.0 µM). For the same compound, the growth inhibition is 31% in assay [5] (setting [7]); 99% (active) in assay [5] (setting [8]); 96.8% (active) in assay [5] (at 50.0 µM); 35% in assay [6] (setting [7]); 99% (active) in assay [6] (setting [8]); 98.5% (active) in assay [6] (at 50.0 µM).

As for `O=c1[nH]c2cc(Cl)ccc2nc1/C=C(\O)c1ccc(N2CCN(c3ccc(/C(O)=C/c4nc5ccc(Cl)cc5[nH]c4=O)cc3)CC2)cc1`, the growth inhibition in assay [1] (setting [7]) is 10%; in assay [1] (setting [8]), 12%; in assay [1] (at 50.0 µM), 95.8% (active); in assay [2] (setting [7]), 0%; in assay [2] (setting [8]) it was 19%; in assay [2] (at 50.0 µM) it was 96.3% (active). Further, the growth inhibition was -3% in assay [3] (setting [7]); -12% in assay [3] (setting [8]); 94.2% (active) in assay [3] (at 50.0 µM); 17% in assay [4] (setting [7]); -10% in assay [4] (setting [8]); 90.8% (active) in assay [4] (at 50.0 µM). Further, the growth inhibition in assay [5] (setting [7]) is 19%; in assay [5] (setting [8]) it was -15%; in assay [5] (at 50.0 µM) it was 94.5% (active); in assay [6] (setting [7]), -25%; in assay [6] (setting [8]) it was -7%; in assay [6] (at 50.0 µM), 94.2% (active).

For the compound `O=C(CC(=O)c1ccc(O)cc1)c1ccccc1`, the growth inhibition was -1% in assay [1] (setting [7]); 50% in assay [1] (setting [8]); 60.8% in assay [1] (at 50.0 µM); -13% in assay [2] (setting [7]); 52% in assay [2] (setting [8]); 1.2% in assay [2] (at 50.0 µM). The growth inhibition in assay [3] (setting [7]) is -1%; in assay [3] (setting [8]) it was 66%; in assay [3] (at 50.0 µM), 21.2%; in assay [4] (setting [7]), -1%; in assay [4] (setting [8]), 62%; in assay [4] (at 50.0 µM), 4.5%. Besides, the growth inhibition is -6% in assay [5] (setting [7]); 89% (active) in assay [5] (setting [8]); 48.7% in assay [5] (at 50.0 µM); 3% in assay [6] (setting [7]); 86% (active) in assay [6] (setting [8]); 58% in assay [6] (at 50.0 µM).

As to `Oc1c(Br)ccc2cccnc12`, the growth inhibition in assay [1] (setting [7]) was 26%; in assay [1] (setting [8]) it was 99% (active); in assay [1] (at 50.0 µM), 87.2% (active); in assay [2] (setting [7]), 23%; in assay [2] (setting [8]) it was 99% (active); in assay [2] (at 50.0 µM) it was 91.2% (active). The growth inhibition in assay [3] (setting [7]) is 4%; in assay [3] (setting [8]) it was 99% (active); in assay [3] (at 50.0 µM), 83.8% (active); in assay [4] (setting [7]), 0%; in assay [4] (setting [8]) it was 98% (active); in assay [4] (at 50.0 µM), 88.6% (active). For the same compound, the growth inhibition is 1% in assay [5] (setting [7]); 99% (active) in assay [5] (setting [8]); 88.5% (active) in assay [5] (at 50.0 µM); 1% in assay [6] (setting [7]); 98% (active) in assay [6] (setting [8]); 82.3% (active) in assay [6] (at 50.0 µM).

On to `CCN1/C(=C/C=C/C=C\C=C\c2sc3ccc4ccccc4c3[n+]2CC)Sc2ccc3ccccc3c21`, for which the growth inhibition was 28% in assay [1] (setting [7]); 68% in assay [1] (setting [8]); 49.2% in assay [1] (at 50.0 µM); 21% in assay [2] (setting [7]); 80% (active) in assay [2] (setting [8]); 46.8% in assay [2] (at 50.0 µM). Also, the growth inhibition is 25% in assay [3] (setting [7]); 75% (active) in assay [3] (setting [8]); 47.6% in assay [3] (at 50.0 µM); 48% in assay [4] (setting [7]); 65% in assay [4] (setting [8]); 54% in assay [4] (at 50.0 µM). The growth inhibition in assay [5] (setting [7]) is 34%; in assay [5] (setting [8]), 65%; in assay [5] (at 50.0 µM), 30.4%; in assay [6] (setting [7]), 25%; in assay [6] (setting [8]), 73% (active); in assay [6] (at 50.0 µM), 40.6%.

Turning to `CCn1c2ccccc2c(=O)c2c(OC)ccc(OC)c21`, the growth inhibition is 2% in assay [1] (setting [7]); 73% (active) in assay [1] (setting [8]); 77.6% (active) in assay [1] (at 50.0 µM); 4% in assay [2] (setting [7]); 51% in assay [2] (setting [8]); -1.7% in assay [2] (at 50.0 µM). The growth inhibition in assay [3] (setting [7]) was 0%; in assay [3] (setting [8]), 94% (active); in assay [3] (at 50.0 µM), 81.5% (active); in assay [4] (setting [7]) it was -1%; in assay [4] (setting [8]), 24%; in assay [4] (at 50.0 µM), 49.4%. Also, the growth inhibition in assay [5] (setting [7]) was 28%; in assay [5] (setting [8]), 75% (active); in assay [5] (at 50.0 µM), 52.6%; in assay [6] (setting [7]) it was -1%; in assay [6] (setting [8]), 87% (active); in assay [6] (at 50.0 µM) it was 89.8% (active).

Take `c1cnc2c(Oc3nc(Oc4cccc5cccnc45)nc(Oc4cccc5cccnc45)n3)cccc2c1`: the growth inhibition is 1% in assay [1] (setting [7]); 91% (active) in assay [1] (setting [8]); 94% (active) in assay [1] (at 50.0 µM); 30% in assay [2] (setting [7]); 90% (active) in assay [2] (setting [8]); 89.9% (active) in assay [2] (at 50.0 µM). The growth inhibition in assay [3] (setting [7]) is 18%; in assay [3] (setting [8]), 76% (active); in assay [3] (at 50.0 µM), 94.1% (active); in assay [4] (setting [7]) it was 5%; in assay [4] (setting [8]), 54%; in assay [4] (at 50.0 µM), 84.2% (active). For the same compound, the growth inhibition in assay [5] (setting [7]) was -2%; in assay [5] (setting [8]), 92% (active); in assay [5] (at 50.0 µM), 94% (active); in assay [6] (setting [7]), 30%; in assay [6] (setting [8]) it was 94% (active); in assay [6] (at 50.0 µM), 91.2% (active).

With `CC(C)C1(Cl)CCC2C3(C)CCCC(C)(C(=O)O)C3CC(Cl)C2(Cl)C1Cl` (stereo not given), the growth inhibition in assay [1] (setting [7]) was 3%; in assay [1] (setting [8]), 75% (active); in assay [1] (at 50.0 µM), 80.8% (active); in assay [2] (setting [7]), 5%; in assay [2] (setting [8]), 78% (active); in assay [2] (at 50.0 µM), 74.9% (active). The growth inhibition was 17% in assay [3] (setting [7]); 61% in assay [3] (setting [8]); 70% (active) in assay [3] (at 50.0 µM); -12% in assay [4] (setting [7]); 84% (active) in assay [4] (setting [8]); 95.8% (active) in assay [4] (at 50.0 µM). Moreover, the growth inhibition in assay [5] (setting [7]) is 14%; in assay [5] (setting [8]), 79% (active); in assay [5] (at 50.0 µM), 72.5% (active); in assay [6] (setting [7]) it was -15%; in assay [6] (setting [8]), 78% (active); in assay [6] (at 50.0 µM), 86.7% (active).

As for `C#C[C@]1(OC(C)=O)CC[C@H]2[C@@H]3CCC4=CC(=O)CC[C@@H]4[C@H]3CC[C@@]21C`, the growth inhibition in assay [1] (setting [7]) was 4%; in assay [1] (setting [8]), 16%; in assay [1] (at 50.0 µM) it was 97.6% (active); in assay [2] (setting [7]) it was 7%; in assay [2] (setting [8]), 15%; in assay [2] (at 50.0 µM) it was 88.3% (active). Moreover, the growth inhibition in assay [3] (setting [7]) was 2%; in assay [3] (setting [8]), 29%; in assay [3] (at 50.0 µM) it was 97.2% (active); in assay [4] (setting [7]) it was 9%; in assay [4] (setting [8]), 22%; in assay [4] (at 50.0 µM), 89.7% (active). The growth inhibition was 5% in assay [5] (setting [7]); 13% in assay [5] (setting [8]); 93.8% (active) in assay [5] (at 50.0 µM); 3% in assay [6] (setting [7]); 19% in assay [6] (setting [8]); 96.8% (active) in assay [6] (at 50.0 µM).

As to `COc1ccc(C=O)cc1C[P+](c1ccccc1)(c1ccccc1)c1ccccc1`, the growth inhibition in assay [1] (setting [7]) is 46%; in assay [1] (setting [8]), 97% (active); in assay [1] (at 50.0 µM), 98% (active); in assay [2] (setting [7]), 38%; in assay [2] (setting [8]) it was 99% (active); in assay [2] (at 50.0 µM), 97.6% (active). In addition, the growth inhibition in assay [3] (setting [7]) is 51%; in assay [3] (setting [8]), 99% (active); in assay [3] (at 50.0 µM), 98.4% (active); in assay [4] (setting [7]), 13%; in assay [4] (setting [8]), 94% (active); in assay [4] (at 50.0 µM), 98.3% (active). In addition, the growth inhibition is 54% in assay [5] (setting [7]); 98% (active) in assay [5] (setting [8]); 97.5% (active) in assay [5] (at 50.0 µM); 39% in assay [6] (setting [7]); 94% (active) in assay [6] (setting [8]); 97.9% (active) in assay [6] (at 50.0 µM).
